The results in this text go back to PubChem BioAssay.

Test [1] relates to XIP peptide (Xip251-270) binding. The experiment in a line: XIP fragment 251-270 binding compounds – biochemical, small-molecule microarray, fluorescence 635/667 nm, 0.1 µg/mL protein, primary screen (AID 1182). The conditions noted are these: fluorescent protein binding, 635 nm, higher = more signal, called active from +8 up or from −8 down.
The next test has as its system XIP peptide (Xip251-270). The experiment in a line: compounds binding XIP fragment 251-270 – biochemical, small-molecule microarray, fluorescence 635/667 nm, 0.5 µg/mL protein, primary screen (AID 1183). The conditions noted are these: fluorescence 635 nm, higher = more signal.
Test [2] in a line: blood-stage malaria parasite viability loss – strain 3D7, DAPI fluorescence, 100 nL, primary screen (AID 1184).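 Note: parasites grown inside human red blood cells in medium with human serum.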 The conditions noted are these: P. falciparum 3D7 growth, 3 d, higher = more signal.
In test [3] the target is Homeobox protein Hox-A13 (Mus musculus) (UniProt Q62424). The experiment in a line: disruptors of Hoxa13 oligonucleotide interaction – biochemical, fluorescence polarization, labeled oligonucleotide, primary screen (AID 1185). The conditions noted are these: Hoxa13:DNA binding, 15 min, higher = more signal, called active from +8 up or from −8 down. On the technique in general: Fluorescence polarisation rises when a labelled molecule tumbles more slowly, as on binding a larger partner.
Homeobox protein Hox-A13 (Mus musculus), sequence (Q62424 whole entry, looked up): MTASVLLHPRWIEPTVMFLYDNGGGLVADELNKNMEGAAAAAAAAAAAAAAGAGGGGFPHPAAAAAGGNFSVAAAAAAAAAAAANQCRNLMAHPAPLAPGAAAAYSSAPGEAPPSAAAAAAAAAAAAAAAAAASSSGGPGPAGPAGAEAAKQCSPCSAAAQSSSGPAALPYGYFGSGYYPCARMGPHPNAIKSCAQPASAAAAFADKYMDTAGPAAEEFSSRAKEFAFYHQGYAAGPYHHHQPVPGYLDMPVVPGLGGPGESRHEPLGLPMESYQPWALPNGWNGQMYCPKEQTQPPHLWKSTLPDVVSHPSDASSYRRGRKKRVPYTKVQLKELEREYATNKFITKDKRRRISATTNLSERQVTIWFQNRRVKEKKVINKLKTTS

Molecules are shown by their SMILES. Activity calls are given as the source filed them.

As for `COC(=O)[C@H](C)NC(=O)CCC1CC(OC(=O)NCc2cccc3ccccc23)CC2(CCCC(COC(=O)NCCOc3ccccc3)O2)O1` (stereo not given in full), the composite z-score in test [1] is 2.12 (inactive); with XIP peptide (Xip251-270) it was 0.345. The z-score in test [2] was -0.372; in test [3] it was -6.3 (inactive).

With `CC(=O)OC[C@H]1O[C@@H](ON=C(C)CCN2CCCCc3nc(C)c(C)cc32)[C@H](OC(C)=O)[C@@H](OC(C)=O)[C@@H]1OC(C)=O`, the composite z-score in test [1] was -0.0733 (inactive); in the test on XIP peptide (Xip251-270) it was 0.566. Besides, the z-score in test [2] was -0.98; in test [3], -3.93 (inactive).

With `CC(=O)OC[C@H]1O[C@H](C#CCCc2ccccc2)C=C[C@@H]1OC(C)=O`, the composite z-score in test [1] is 0.22 (inactive); in the test on XIP peptide (Xip251-270), 0.758. In addition, the results for the z-score in test [2] and in test [3] were 0.972 and -4.7 (inactive), respectively.

On to `CCN1C(=O)[C@H]2[C@@H]3C(=CC[C@H]2C1=O)C(=O)[C@H]1O[C@H]1[C@H]3O`, for which the composite z-score in test [1] is -0.529 (inactive); with XIP peptide (Xip251-270), 0.568. The z-score in test [2] is -1.94; in test [3], -6.04 (inactive).

For `COC(=O)C1=C(C)N(Cc2ccccc2)C2=C3C(=O)OCC[C@@H]3[C@@](O)(C(=O)OC)C(=O)N2[C@@H]1c1ccccc1`, the values for the composite z-score (in test [1]; with XIP peptide (Xip251-270)) were 0.75 (inactive) and -0.189, respectively. Also, the z-score in test [2] is 0.964; in test [3] it was -0.987 (inactive).

Take `CCOC(=O)[C@H](Cc1ccccc1)NC(=O)CCC1CC(OC(=O)NCCc2ccc(F)cc2)CC2(CCCC(COC(=O)NCCC(C)C)O2)O1` (stereo not given in full): the values for the composite z-score (in test [1]; in the test with XIP peptide (Xip251-270)) were 0.162 (inactive) and 0.657, respectively. In addition, the z-score in test [2] was -1.66; in test [3], -4.45 (inactive).

In the case of `CC(=O)OC[C@H]1O[C@H](CC=NOC[C@@H](O)COCc2ccco2)C=C[C@@H]1OC(C)=O`, the composite z-score in test [1] is 0.084 (inactive); in the test with XIP peptide (Xip251-270), 0.479. The z-score was 0.466 in test [2] and -0.226 (inactive) in test [3].

With `COC(=O)CC=C[C@@H](C)[C@@H](C=NOC(C)CN1CCCCc2nc(C)c(C)cc21)NS(=O)(=O)c1ccc(C)cc1` (stereo not given in full), the values for the composite z-score (in test [1]; in the test with XIP peptide (Xip251-270)) were -0.598 (inactive) and -0.0903, respectively. Also, the z-score is 0.453 in test [2] and -0.327 (inactive) in test [3].

In the case of `CCO[C@H](c1cc(OC)cc([N+](=O)[O-])c1OC)[C@H](C)[C@@H](OC)[C@H](C)C=CCC(=O)OC`, the figures for the composite z-score (in test [1]; in the test with XIP peptide (Xip251-270)) were 0.72 (inactive) and 0.0025, respectively. Moreover, the z-score in test [2] is -0.119; in test [3], -0.256 (inactive).

On to `Cc1ccc(S(=O)(=O)N[C@@H]2COC(=O)CC=C[C@@H](C)[C@H](NS(=O)(=O)c3ccc(C)cc3)COC(=O)[C@H](C)NC(=O)CC=C[C@H]2C)cc1`, for which the composite z-score in test [1] is -0.668 (inactive); in the test with XIP peptide (Xip251-270) it was -0.564. Besides, the z-score was -0.196 in test [2] and -1.11 (inactive) in test [3].

Take `COc1cccc([C@H]2Oc3ccc(OC)cc3C(=NO[C@@H](C)c3cc(-c4c(C)cc(C)cc4C)no3)[C@@H]2O)c1`: the composite z-score in test [1] is -0.294 (inactive); in the test with XIP peptide (Xip251-270), 0.0817. Also, the results for the z-score in test [2] and in test [3] were -0.24 and 0.621 (inactive), respectively.

Regarding `COC(=O)[C@H](C)NC(=O)CC=C[C@@H](C)[C@@H]1C=C[C@H](O)[C@@H](CO)O1`, the composite z-score in test [1] is 0.672 (inactive); with XIP peptide (Xip251-270), 0.0241. The z-score in test [2] is -1.66; in test [3], -0.56 (inactive).

Consider `CC(C)(C)N1C(=O)[C@H]2[C@H]3[C@H](O)[C@H](O)CC(=NOC[C@@H](O)COCc4ccco4)[C@@H]3CC[C@H]2C1=O`, for which the composite z-score in test [1] is -0.484 (inactive); with XIP peptide (Xip251-270), 0.502. Also, the z-score was -0.0662 in test [2] and -2.78 (inactive) in test [3].

On to `O=C1C[C@@H](O)[C@@H](O)[C@@H]2[C@@H]3C(=O)N(c4ccc(F)cc4F)C(=O)[C@@H]3CC[C@H]12`, for which the composite z-score in test [1] is 0.139 (inactive); in the test on XIP peptide (Xip251-270), -0.0234. The z-score was 0.289 in test [2] and -0.55 (inactive) in test [3].

On to `CCOC(=O)[C@H](Cc1ccccc1)NC(=O)CCC1CC(OC(=O)NCc2ccc3c(c2)OCO3)CC2(CCCC(COC(=O)NCCc3ccc(Cl)cc3)O2)O1` (stereo not given in full), for which the composite z-score in test [1] is 0.0608 (inactive); with XIP peptide (Xip251-270), 0.563. The z-score in test [2] is -1.78; in test [3], -1.76 (inactive).

`O=C1[C@H]2[C@H]3[C@H](O)[C@H](O)CC(=NO[C@@H]4O[C@H](CO)[C@@H](O)[C@H](O)[C@H]4O)[C@@H]3CC[C@H]2C(=O)N1C1CCCCC1`: the composite z-score in test [1] is -0.25 (inactive); with XIP peptide (Xip251-270), 0.0473. Also, the z-score is 0.0387 in test [2] and 0.719 (inactive) in test [3].

In the case of `CCOC(=O)CCN1C(=O)[C@H]2[C@H]3[C@H](O)[C@H](O)CC(=NOCC(C)C)[C@@H]3CC[C@H]2C1=O`, the composite z-score in test [1] was -0.0503 (inactive); with XIP peptide (Xip251-270), 0.203. The results for the z-score in test [2] and in test [3] were -0.379 and -3.95 (inactive), respectively.

For `CCOC(=O)CCN1C(=O)[C@H]2[C@H]3[C@H](O)[C@H](O)CC(=NNC(=O)OCc4ccc(OC)cc4)[C@H]3CC[C@H]2C1=O`, the values for the composite z-score (in test [1]; in the test with XIP peptide (Xip251-270)) were 0.353 (inactive) and 0.277, respectively. Also, the z-score in test [2] is 0.144; in test [3], -3.67 (inactive).

As to `CO[C@@H](C(C)C)[C@@H](C)C1OC(=O)CC1O` (stereo not given in full), the composite z-score is 0.51 (inactive) in test [1] and 0.129 in the test with XIP peptide (Xip251-270). The z-score in test [2] was -1.69; in test [3], 0.186 (inactive).

Regarding `CCN1C(=O)[C@H]2[C@H]3[C@H](O)[C@H](O)CC(=NO[C@H](C)c4cn([C@@H]5COC[C@H]5O)nn4)[C@@H]3CC[C@H]2C1=O`, the figures for the composite z-score (in test [1]; with XIP peptide (Xip251-270)) were 0.0118 (inactive) and -0.629, respectively. For the same compound, the z-score was 0.202 in test [2] and -0.803 (inactive) in test [3].
